Bioassay records deposited in PubChem by National Center for Advancing Translational Sciences (NCATS).
ELG1 genotoxic: qHTS screen for small molecules that induce genotoxicity in human embryonic kidney (HEK293T) cells expressing luciferase-tagged ELG1; actives 1.3% (n = 330,000); Potency, µM (titrated, usually from 46 µM), hits mostly activators; AID 504466, 2011; HEK293T ELG1-luciferase reporter, luminescence, 16 h; note: nearly all actives have a fitted effect of over 60% in size
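16 hr compound incubation (37 °C, 5% CO2) of HEK293T cells carrying luciferase-tagged ELG1; luciferase then measured by ONE-Glo luminescence after 30 min at RT.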
SMN2 splice up: qHTS Assay for Enhancers of SMN2 Splice Variant Expression. HEK293 SMN2-luciferase splicing reporter, luminescence, 30-36 h. Potency, µM (highest dose often 46.1 µM), most hits filed as activators. actives 2.8% (n = 210,000). AID 1458, 2008; note: nearly all actives have a fitted effect of over 55% in size
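HEK293 cells carry an SMN2 minigene-luciferase reporter in which exon 7 inclusion puts luciferase in frame. Cells were seeded at 2000 cells/well, attached for 10-12 hours, then exposed to compounds for 30-36 hours at 37C before ONE-Glo luminescence.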
Rab9 promoter act: qHTS Assay for Rab9 Promoter Activators; actives 2.8% (n = 320,000); Huh7 Rab9 promoter-luciferase reporter, luminescence, 24 h; Potency, µM (highest dose often 9.22 µM), hits mostly activators; AID 485297, 2010; note: nearly all actives have a fitted effect of over 60% in size
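Steps: seed 1500 Huh7 Rab9-luc cells per well, rest 2 h at 37 °C; add compound in DMSO; incubate 24 h; add luciferase reagent, 10 min ambient; read luminescence.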
NPC1 promoter act: qHTS Assay for NPC1 Promoter Activators. actives 2.4% (n = 320,000). Potency, µM (highest dose often 9.22 µM), usual class: activators. Huh7 NPC1 promoter luciferase reporter, 24 h; note: nearly all actives have a fitted effect of over 60% in size
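Quantitative HTS used a cell-based reporter: Huh7 cells stably bearing the NPC1 promoter upstream of luciferase were treated with compounds for 24 h, and promoter activation was read as luminescence.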
FLuc modulator: qHTS profiling assay for firefly luciferase inhibitor/activator using purifed enzyme and Km concentrations of substrates (counterscreen for miR-21 project) | Luciferin 4-monooxygenase (Photinus pyralis), P08659 | purified FLuc, Km substrates, luminescence inhibition | actives 6.9% (n = 360,000) | Potency, µM (doses to about 57.5 µM), hits mostly inhibitors; note: nearly all actives have a fitted effect of over 55% in size
Target sequence (P08659 whole entry, looked up): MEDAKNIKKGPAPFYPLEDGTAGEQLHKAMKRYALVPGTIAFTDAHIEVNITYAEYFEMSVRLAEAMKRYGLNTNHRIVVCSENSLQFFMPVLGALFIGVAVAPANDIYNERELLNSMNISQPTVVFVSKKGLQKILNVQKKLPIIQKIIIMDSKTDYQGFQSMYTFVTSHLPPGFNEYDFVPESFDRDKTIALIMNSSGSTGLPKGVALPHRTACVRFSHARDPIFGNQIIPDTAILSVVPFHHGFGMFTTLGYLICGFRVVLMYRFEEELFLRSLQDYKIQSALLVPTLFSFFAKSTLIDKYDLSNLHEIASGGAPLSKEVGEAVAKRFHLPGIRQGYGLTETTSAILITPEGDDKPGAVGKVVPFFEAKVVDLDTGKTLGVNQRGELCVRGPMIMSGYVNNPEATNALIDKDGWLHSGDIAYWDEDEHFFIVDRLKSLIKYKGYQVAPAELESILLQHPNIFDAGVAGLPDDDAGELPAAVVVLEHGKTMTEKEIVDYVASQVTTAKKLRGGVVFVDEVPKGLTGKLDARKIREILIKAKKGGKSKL
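Purified P. pyralis luciferase, 10 nM final, with Km-level 10 uM D-luciferin and 10 uM ATP in 50 mM Tris acetate pH 7.5, 10 mM Mg acetate, 0.01% Tween-20, 0.05% BSA; 6-point qHTS titration about 60 µM downward; luminescence read.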
KinaseGlo FLuc: Counterscreen for Luciferase (Kinase-Glo TM) Inhibition; Luciferin 4-monooxygenase (Photuris pensylvanica), Q27757; Kinase-Glo luciferase, ATP luminescence, 8 min; Potency, µM (titrated, usually from 38.3 µM), actives largely listed as inhibitors; actives 0.28% (n = 200,000); note: nearly all actives have a fitted effect of over 60% in size
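Inhibition of Kinase-Glo luciferase light generation was assessed at 10 uM ATP in pH 7.2 imidazole buffer, with luminescence measured after eight minutes at ambient temperature.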
A number is an active result; n = inactive; u = inconclusive; x = no result given; [ ] = remark or other dose. An excerpt weighted towards active compounds, which were near 7.5% of everything screened. Calls come from the whole dose curve; as a rule, active = well fitted curve in the direction sought with a large enough effect; inconclusive = small, poorly fitted or top-dose-only effect, or another doubt; inactive = no such curve, though single readings can be large; an effect the other way counts as inactive or inconclusive.

SMILES	ELG1 genotoxic	SMN2 splice up	Rab9 promoter act	NPC1 promoter act	FLuc modulator	KinaseGlo FLuc
Cc1noc(C)c1C(=O)Nc1nc2ccc(S(C)(=O)=O)cc2s1	u	x	u	u	1.1µM	x
O=C(CSc1ncccc1-c1nc2ccccc2[nH]1)N1CCc2ccccc21	u	n	2.8µM	u	7.6µM	n
CCOc1ccc(C(=O)NCC(=O)OCC(=O)Nc2ccccc2OCC)cc1	n	n	n	n	23.9µM	n
CCCCN1C(C)=CC(=C2C(=O)c3ccccc3C2=O)C=C1C	0.82µM	n	0.4µM	0.5µM	1.5µM	u
Cc1nc2cc(-c3ccc(Br)cc3)[nH]n2c(=O)c1Cl	16µM	x	2.5µM	u	9.5µM	x
C(=N\N(c1ccccc1)c1ccccc1)/c1ccc2c(c1)OCO2	n	n	n	n	n	n
CC1(C)CC(=O)c2cc(C(=O)Nc3ccc(Br)cc3)c(=O)n(-c3ccc(Cl)cc3)c2C1	x	n	x	x	n	x
Cc1ccc(NC(=O)C2CCN(S(=O)(=O)c3ccc4c(c3)CCCC(=O)N4)CC2)c(Cl)c1	x	x	x	x	n	x
COc1ccc(NC(=O)C2CC(=O)N/C(=N/N=C/c3ccccc3)S2)cc1 (stereo not given)	u	x	n	n	n	x
CCc1ccc(C(=O)C(C)OC(=O)c2nn(C)c(=O)c3ccccc23)cc1 (stereo not given)	n	x	n	n	n	x
O=C(COC(=O)C1CCC1)Nc1ccc(OC(F)F)cc1	n	n	n	n	u	n
COc1ccc(CSc2nc3ccncc3n2Cc2nc(-c3ccc(OC)c(OC)c3)oc2C)cc1	x	u	x	x	4.8µM	x
Cc1c(Cl)c([N+](=O)[O-])nn1Cc1ccc(C(=O)N/N=C\c2cccc(Br)c2)o1	n	n	n	n	7.6µM	n
Cc1ccc(C(=O)NC(Cc2ccc(C(C)(C)C)cc2)C(=O)O)cc1 (stereo not given)	n	x	x	x	x	x
Cc1cc(C(=O)COC(=O)c2ccc(O)cc2)c(C)n1CC1CCCO1 (stereo not given)	u	n	4µM	1.8µM	4.8µM	n
COc1ccc2cc(C(=O)NCc3ccc4c(c3)CCN4C(=O)c3ccccc3)[nH]c2c1	x	x	x	x	n	x
Cc1cnc(C(=O)OCC(=O)c2cc(C)n(C)c2C)cn1	n	n	n	n	n	n
Cc1ccc(OCc2nc(-c3ccccn3)n[nH]2)cc1	n	u	u	u	24µM	n
CCCCN1C(=O)c2ccc(C(=O)Nc3cccc(C)c3C)cc2C1=O	n	n	n	n	n	n
CC(=O)Nc1ccc(-c2cc(C(=O)O)c3ccccc3n2)cc1	n	x	n	n	3.4µM	x
O=C(Nc1ccc(N2CCOCC2)cc1)c1ccncc1	n	n	n	n	u	n
COc1ccc(/C=N/Nc2cc(C)nc(N3CCOCC3)n2)cc1	n	x	n	n	2.4µM	x
C#C[C@]1(O)CC[C@@H]2[C@H]3CCC4=Cc5oncc5C[C@]4(C)[C@@H]3CC[C@@]21C	x	n	x	x	x	n
CC(C)OC(=O)c1ccc(NC(=O)CSc2nc3ncccc3[nH]2)cc1	n	n	n	n	17µM	n
CC1CCCN(Cc2c(O)ccc3c2O/C(=C\c2ccco2)C3=O)C1 (stereo not given)	n	n	n	n	n	n
SMILES	ELG1 genotoxic	SMN2 splice up	Rab9 promoter act	NPC1 promoter act	FLuc modulator	KinaseGlo FLuc
Cc1cc2nc3c(=O)[nH]c(=O)nc-3n(C)c2cc1C=O	x	x	x	x	x	n
O=C(COC(=O)c1cccc(NC(=O)c2ccco2)c1)c1ccc(Br)cc1	n	n	u	u	1.7µM	n
Cc1ccccc1-n1nc(C(=O)c2cccs2)cc(-c2nc3ccccc3[nH]2)c1=N	n	n	n	n	n	n
CCCCN(C(=O)C1CCCC1)c1c(N)n(CCC)c(=O)[nH]c1=O	n	x	n	n	n	x
Cc1ccc(SCc2cn3cc(Cl)ccc3n2)cc1	n	x	u	u	13µM	x
Cc1cc(C)n(-c2nc(-c3ccc(Cl)cc3)cs2)n1	u	n	3.55µM	u	5.36µM	n
O=S(=O)(O)c1ccc(N=NNc2ccc(Br)cc2)cc1	n	x	n	n	9.5µM	x
COc1ccc(NC(=O)Cn2c(=O)n(-c3ccc(CC(=O)NCC4CCCO4)cc3)c(=O)c3ccccc32)c(OC)c1 (stereo not given)	x	n	x	x	n	x
CC(=O)Nc1ccc(S(=O)(=O)N(C)Cc2cnn(C)c2)cc1	n	x	n	n	n	x
Cc1ccc([N+](=O)[O-])cc1S(=O)(=O)Nc1ccc(-c2ccc(N3CCCC3)nn2)cc1	n	x	n	n	u	x
CCNc1nc(NCC)nc(N/N=C/c2ccc(Br)cc2)n1	n	n	n	n	n	n
CC(C)c1ccc(C(O)Cc2nc3ccccc3n2C)cc1 (stereo not given)	u	x	4µM	u	9.5µM	x
Cc1ccc(-c2cc(C(=O)NCCCn3ccnc3)c3cc(Br)ccc3n2)o1	n	n	n	n	15µM	n
CCCCCNC(=O)Cc1ccc(S(=O)(=O)N2CCOCC2)s1	n	x	n	n	n	x
Cc1cccc(Nc2nnc(SC/C(O)=C(\C#N)c3nc4ccccc4[nH]3)s2)c1	n	n	n	n	16.9µM	n
COc1ccc(-n2nc(C(=O)NCC(=O)N(C)Cc3ccccc3)c3ccccc3c2=O)cc1	n	x	n	n	16.9µM	x
COc1ccc(C(=O)NCC(=O)n2nc(C)cc2C)cc1OC	n	n	n	n	n[2.3 µM]	n
CCc1cccc(C)c1NC(=O)CSc1nc(C)cc(C)c1C(=O)Nc1ccccc1	x	x	x	x	n	x
COc1ccc2cc3cc(C(=O)N4CCCCC4C)oc3nc2c1 (stereo not given)	2.3µM	x	0.45µM	1.1µM	3.4µM	x
COC(=O)c1ccccc1NC(=O)CCC(=O)N1CCOc2ccccc21	x	x	x	x	n	x
O=C(NCCc1ccccc1)c1ccc2c(=O)[nH]c3c(C(=O)NCC4CCCO4)sc(=S)n3c2c1 (stereo not given)	n	x	n	n	u	x
O=C(COc1ccccc1F)c1ccc(O)cc1O	n	n	n	n	u	n
O=C(Cc1ccc(Cl)cc1)Nc1nc2ccccc2[nH]1	n	n	n	n	n	n
Cn1c(=O)c2sccc2n2c(CCCC(=O)NCc3ccccc3)nnc12	x	x	x	x	n	x
O=C(NNC(=S)NC1CCCCC1)c1ccc(Cl)s1	n	13µM	u	n	u	n
COCCn1c(SCC(=O)c2cc(C)n(C)c2C)nc2ccccc2c1=O	n	n	n	n	u	n
CC(C)(C)c1ccc(-c2nc(C#N)c(NCCCn3ccnc3)o2)cc1	n	x	n	n	21.3µM	x
